{"source": "PubChem BioAssay (EPA / NIEHS)", "note": "Active and inactive are the calls of the source. The calls were made as follows: active = hit-call score of the fitted dose curve at least 0.9, where 1 is the maximum; inactive = score below 0.9.", "data": [{"read-out": "Phosphatase and tensin (PTEN), PTEN (gene 5728)", "experiment": "LTEA_HepaRG_PTEN: Life Technologies and Expression Analysis (LTEA) Assay for Phosphatase and tensin (PTEN) using HepaRG (AID 2283523)", "settings": "mRNA level, 48 h; actives raise or lower the signal", "procedure": "LTEA_HepaRG is a cell based, multiplexed-readout assay that uses HepaRG, a human liver cell line, with measurements taken at 48 hours after chemical dosing on a 96-well plate.LTEA_HepaRG_PTEN is one of 102 assay component(s) measured in the LTEA HepaRG cell culture assay. It is a marker of Cell proliferation, survival, death.Data from the assay component LTEA_HepaRG_PTEN was analyzed into 1 endpoint. This assay endpoint, LTEA_HepaRG_PTEN, was analyzed with bidirectional fitting relative to DMSO as the negative control and baseline of activity. Using a type of inducible reporter, measures of mRNA induction for gain or loss-of-signal activity can be used to understand regulation of transcription factor activity. To generalize the intended target to other relatable targets, this assay endpoint is annotated to the phosphatase intended target family, where the subfamily is dual-specific phosphatase.\nA total of 1060 chemcials from the ToxCast library were tested in eight-point concentration-response experiments. Cell culture and cytotoxicity assays were conducted at Thermo Fisher Scientific's Custom Services facility (Madison, WI). A single lot of human HepaRG cells (Thermo Fisher Scientific, Frederick, MD) was used for the cell culture experiments. 96-well format collagen type I coated plates of human HepaRG cells were prepared using established methods. Briefly, cryopreserved HepaRG cells were thawed, plated at a density of approximately 100,000 cells/well in HepaRG Thaw, Plate, and General Purpose media (HPRG770, Thermo Fisher Scientific), and incubated for 48 hours. 0.5% DMSO was selected as vehicle control to balance the requisite need of DMSO in HepaRG cultures to maintain differentiation (for example, baseline metabolism, proportions of hepatocytes vs. cholangiocytes), while enabling further hepatic receptor pathway activation (for example, PXR and CAR) in response to chemical exposure. 48 hours after plating, the culture medium was replaced with HepaRG Serum-Free Incudtion Media. Cells were exposed to each test chemical in duplicate and maintained in CO2 incubators for another 48 hours. Chemical plates were thawed to room temperature and 200x concentrations of treatment groups were prepared. 8-point conentration-reponse curves were made with the highest exposure at 100 uM, followed by half-log dilutions, all in 0.5% DMSO. Each test plate contained variouse controls, induction positive controls (1mM phenobarbital), cytotoxicity positive controls ([…] aflatoxin B1), vehicle controls (0.5% DMSO), and total lysis controls (0.5% DMSO). Cell morphology images were taken using an Essen IncuCyte FLR automated microscope, with six 96-well plates imaged in about 24 minutes. Images were captured and exported and JPEG files. Spent culture media was transfered to black-well plates for the LDH assay, and remaining media was sorted at -80 C for later use. Cells were treated with RLT buffer and frozen until shipped for gene expression analysis. Total RNA was isolated from the cell suspension in 75 uL of Buffer RLT (Qiagen, Germantown, MD 20874) by Quintiles/Expression Analysis (Durham, NC) using a custom isolation procedure. Total RNA from each plate well was transferred to a preamplification plate. Fluidigm's 96.96 Dynamic ArrayTM (Fluidigm, Amsterdam, the Netherlands) technology was used for gene expression analyses by quantitative reverse transcription polymerase chain reaction (qRT-PCR, performed by Quintiles/Expression Analysis, Durham, NC)89. Standard TaqManTM Assays (Applied Biosystems/ThermoFisher Scientific, Foster City, CA) were used to assess the expression of 93 genes selected based on their selectivity and sensitivity to important hepatic receptors known to be modulated by environmental chemicals; importance in human hepatocyte functionality; and hepatotoxicity. […]", "values": [{"smiles": "CCCCCCCCCc1ccc(O)cc1", "outcome": "inactive"}, {"smiles": "Oc1ccc(C(c2ccc(O)cc2)(C(F)(F)F)C(F)(F)F)cc1", "outcome": "inactive"}, {"smiles": "CO/C=C(/C(=O)OC)c1ccccc1COc1cccc(C(F)(F)F)n1", "outcome": "inactive"}, {"smiles": "CN(C)c1nc(=O)n(C2CCCCC2)c(=O)n1C", "outcome": "inactive"}, {"smiles": "Cc1cc(O)ccc1Cl", "outcome": "inactive"}, {"smiles": "ClC(Cl)=C(c1ccc(Cl)cc1)c1ccc(Cl)cc1", "outcome": "inactive"}, {"smiles": "CC#Cc1cc(C)nc(Nc2ccccc2)n1", "outcome": "inactive"}, {"smiles": "c1ccc(-c2ccccc2)cc1", "outcome": "inactive"}, {"smiles": "CCC(C)(CC)c1cc(NC(=O)c2c(OC)cccc2OC)on1", "outcome": "inactive"}, {"smiles": "CCOP(=S)(OCC)SCSC(C)(C)C", "outcome": "inactive"}, {"smiles": "COS(=O)(=O)OC", "outcome": "inactive"}, {"smiles": "N#Cc1ccc(N(CC(N)=O)CC(F)(F)F)cc1C(F)(F)F", "outcome": "inactive"}, {"smiles": "Cc1cc(-c2ccc(N)c(C)c2)ccc1N", "outcome": "inactive"}, {"smiles": "Cc1ccccc1CO[C@@H]1C[C@@]2(C(C)C)CC[C@]1(C)O2", "outcome": "inactive"}, {"smiles": "Nn1cnnc1", "outcome": "inactive"}, {"smiles": "CCCN(CCC)N=O", "outcome": "inactive"}, {"smiles": "NS(=O)(=O)C(F)(F)C(F)(F)C(F)(F)C(F)(F)C(F)(F)C(F)(F)C(F)(F)C(F)(F)F", "AC50": "26.2 µM (active)"}, {"smiles": "O=S(=O)(O)C(F)(F)C(F)(F)C(F)(F)C(F)(F)C(F)(F)C(F)(F)F", "AC50": "10.3 µM (active)"}, {"smiles": "CCNc1nc(NC(C)C)nc(SC)n1", "outcome": "inactive"}, {"smiles": "Cc1cc2c3c(c1)C(c1ccccc1)=N[C@@H](NC(=O)c1ccncc1)C(=O)N3CC2", "outcome": "inactive"}, {"smiles": "O=C(NC(=O)c1cc(F)c(F)cc1Cl)Nc1cc(F)ccc1N1CCC(C(=O)O)CC1", "outcome": "inactive"}, {"smiles": "Cc1cccc([N+](=O)[O-])c1", "outcome": "inactive"}, {"smiles": "O=C(O)C(F)(F)C(F)(F)C(F)(F)C(F)(F)C(F)(F)C(F)(F)C(F)(F)C(F)(F)F", "outcome": "inactive"}, {"smiles": "Nc1ccc(-c2ccc(N)cc2)cc1", "outcome": "inactive"}, {"smiles": "CC(C)(c1ccccc1)c1ccc(O)cc1", "outcome": "inactive"}, {"smiles": "c1cc2ccc3cccc4ccc(c1)c2c34", "outcome": "inactive"}, {"smiles": "CCOC(=O)C(O)(c1ccc(Cl)cc1)c1ccc(Cl)cc1", "outcome": "inactive"}, {"smiles": "O=S(=O)(O)C(F)(F)C(F)(F)C(F)(F)C(F)(F)F", "outcome": "inactive"}, {"smiles": "CCCCCCCCOC(=O)c1ccccc1C(=O)OCCCCCCCC", "outcome": "inactive"}, {"smiles": "O=C(O)C(F)(F)C(F)(F)C(F)(F)C(F)(F)C(F)(F)F", "outcome": "inactive"}, {"smiles": "Cc1cccc(C)c1N", "outcome": "inactive"}, {"smiles": "ClC1=C(Cl)[C@]2(Cl)[C@@H]3[C@@H](Cl)[C@H]4O[C@H]4[C@@H]3C1(Cl)C2(Cl)Cl", "outcome": "inactive"}, {"smiles": "CC(c1ccc(O)cc1)(c1ccc(O)cc1)c1ccc(O)cc1", "AC50": "74.3 µM (active)"}, {"smiles": "C[C@]12CCC(=O)C=C1CC[C@@H]1[C@@H]2CC[C@]2(C)C(=O)CC[C@@H]12", "outcome": "inactive"}, {"smiles": "COc1ccc(O)c(C(C)(C)C)c1", "outcome": "inactive"}, {"smiles": "Cc1ccccc1[N+](=O)[O-]", "outcome": "inactive"}, {"smiles": "O=C(O)C(F)(F)C(F)(F)C(F)(F)C(F)(F)C(F)(F)C(F)(F)C(F)(F)C(F)(F)C(F)(F)F", "AC50": "82.2 µM (active)"}, {"smiles": "CC(C)(O)C(=O)Nc1ccc([N+](=O)[O-])c(C(F)(F)F)c1", "outcome": "inactive"}, {"smiles": "CCOCCOC(C)=O", "outcome": "inactive"}, {"smiles": "Clc1ccc(Cl)cc1", "outcome": "inactive"}]}]}
